{"source": "the supplement of paper PMC4683952", "note": "Counter-ions that a name gives are not always drawn. Out of some 1,200 compounds screened, about 50 (4%) showed activity. The sample holds actives, similar compounds and a random draw of the others, so the mix is not that of the screen. Values without a mark were called inactive. Cut-off read from the data, not from the text of the source: all actives reach 1.3 or more but so do some inactives."}
{"tested_on": "Lgr5 (MarsCy1-Lgr5-EGFP, U2OS)", "assay": "cell-surface Lgr5 expression (SCi1 fluorescence, background-subtracted) relative to WT DMSO (fold of DMSO control); higher = more Lgr5 at the plasma membrane, active = hit call of the paper", "conditions": "U2OS MarsCy1-Lgr5-EGFP stable; treatment time: overnight; 16 µM; library: Johns Hopkins Clinical Compound Library"}
{"compound": "N[C@H]1C(O)O[C@H](CO)[C@@H](O)[C@@H]1O", "note": "(some centres undefined) [Glucosamine]", "cell-surface Lgr5 expression": 1.06}
{"compound": "c1ccc(Cc2nc3ccccc3[nH]2)cc1", "note": "[Bendazol (2-Benzylbenzimidazole)]", "cell-surface Lgr5 expression": 1.05}
{"compound": "N=C(N)N1Cc2ccccc2C(O)C1", "note": "(centres undefined) [4-Hydroxydebrisoquin]", "cell-surface Lgr5 expression": 1.07}
{"compound": "Cc1cc2nc3c(=O)[nH]c(=O)nc-3n(C[C@H](O)[C@H](O)[C@H](O)COP(=O)(O)OP(=O)(O)OC[C@H]3O[C@@H](n4cnc5c(N)ncnc54)[C@H](O)[C@@H]3O)c2cc1C", "note": "[Flavin adenine dinucleotide]", "cell-surface Lgr5 expression": 1.01}
{"compound": "CCOc1ccc(NC(C)=O)cc1", "note": "[Phenacetin (acetophenetidin)]", "cell-surface Lgr5 expression": 1.24}
{"compound": "CCCCOc1ccc(CC(=O)NO)cc1", "note": "[Bufexamac]", "cell-surface Lgr5 expression": "1.82 (active)"}
{"compound": "CCOc1ccc(NC(=O)CC(C)O)cc1", "note": "(centres undefined) [Bucetin]", "cell-surface Lgr5 expression": 1.29}
{"compound": "Cc1c(C)c2c(c(C)c1O)CCC(C)(COc1ccc(CC3SC(=O)NC3=O)cc1)O2", "note": "(centres undefined) [Troglitazone]", "cell-surface Lgr5 expression": 1.09}
{"compound": "Oc1cccc(O)c1O", "note": "[Pyrogallol]", "cell-surface Lgr5 expression": 1.15}
{"compound": "CC1(C)O[C@@H]2C[C@H]3[C@@H]4CCC5=CC(=O)CC[C@]5(C)[C@@]4(F)[C@@H](O)C[C@]3(C)[C@]2(C(=O)CCl)O1", "note": "[Halcinonide]", "cell-surface Lgr5 expression": "1.71 (active)"}
{"compound": "CC(=O)OCC(=O)[C@@]1(O)CC[C@H]2[C@@H]3CCC4=CC(=O)C=C[C@]4(C)[C@@]3(Cl)[C@@H](Cl)C[C@@]21C", "note": "[Dichlorisone acetate]", "cell-surface Lgr5 expression": "1.55 (active)"}
{"compound": "CC(=O)OCC(=O)[C@@]1(O)CC[C@H]2[C@@H]3CCC4=CC(=O)CC[C@]4(C)[C@@]3(F)[C@@H](O)C[C@@]21C", "cell-surface Lgr5 expression": "1.35 (active)"}
{"compound": "Nc1ccn([C@@H]2CS[C@H](CO)O2)c(=O)n1", "note": "[Lamivudine]", "cell-surface Lgr5 expression": 0.724}
{"compound": "COc1cc2c(cc1OC)C(=O)C(CC1CCN(Cc3ccccc3)CC1)C2", "note": "(centres undefined) [Donepezil hydrochloride]", "cell-surface Lgr5 expression": 0.531}
{"compound": "C[N+](C)(C)CCO.O=C([O-])CC(O)(CC(=O)O)C(=O)O", "note": "[Choline dihydrogen citrate]", "cell-surface Lgr5 expression": 0.803}
{"compound": "CCOC(=O)[C@H](CCc1ccccc1)N[C@@H](C)C(=O)N1Cc2ccccc2C[C@H]1C(=O)O", "note": "[Quinapril]", "cell-surface Lgr5 expression": 1.13}
{"compound": "O=C([O-])[O-].[Li+].[Li+]", "note": "[Lithium carbonate]", "cell-surface Lgr5 expression": 0.278}
{"compound": "N=C(N)NC(=N)NCCc1ccccc1", "note": "[Phenformin hydrochloride]", "cell-surface Lgr5 expression": 0.756}
{"compound": "O=S(=O)([O-])[O-].[Fe+2]", "note": "[Ferrous sulfate]", "cell-surface Lgr5 expression": 0.888}
{"compound": "CCCCOc1cc(C(=O)OCCN(CC)CC)ccc1N", "note": "[Benoxinate]", "cell-surface Lgr5 expression": 0.987}
{"compound": "CCN(CC)CCOc1ccc2c(c1)C(=O)c1cc(OCCN(CC)CC)ccc1-2", "note": "[Tilorone dihydrochloride]", "cell-surface Lgr5 expression": "1.62 (active)"}
{"compound": "CCCOc1ccc(C(=O)OCCN(CC)CC)cc1N", "note": "[Proparacaine]", "cell-surface Lgr5 expression": 1.22}
{"compound": "Cl.Cl.NCCN", "note": "[Ethylenediamine dihydrochloride]", "cell-surface Lgr5 expression": 1.05}
{"compound": "COC(=O)[C@H](Cc1ccccc1)NC(=O)[C@@H](N)CC(=O)O", "note": "[Aspartame]", "cell-surface Lgr5 expression": 0.834}
{"compound": "C[C@H](CCC(=O)O)[C@H]1CC[C@H]2[C@@H]3[C@@H](O)C[C@@H]4C[C@H](O)CC[C@]4(C)[C@H]3CC[C@]12C", "note": "[Ursodiol (Ursodeoxycholic acid)]", "cell-surface Lgr5 expression": 0.801}
{"compound": "S=c1[nH]cnc2nc[nH]c12", "note": "[6-Mercaptopurine monohydrate]", "cell-surface Lgr5 expression": "1.67 (active)"}
{"compound": "Nc1nc2[nH]cnc2c(=S)[nH]1", "note": "[Thioguanine (2-amino,6-mercaptopurine)]", "cell-surface Lgr5 expression": 0.849}
{"compound": "COc1ccc(CN2CCN(C(c3ccc(F)cc3)c3ccc(F)cc3)CC2)c(OC)c1OC", "note": "[Lomerizine HCl]", "cell-surface Lgr5 expression": 1.15}
{"compound": "O=C[O-].[Na+]", "note": "[Sodium formate]", "cell-surface Lgr5 expression": 0.903}
{"compound": "C=N[C@@H](C(=O)N[C@@H]1C(=O)N2[C@@H]1SC(C)(C)[C@@H]2C(=O)O)c1ccccc1", "note": "[Metampicillin]", "cell-surface Lgr5 expression": 0.953}
{"compound": "N.N.O=S(=O)(O)O", "note": "[Ammonium sulfate]", "cell-surface Lgr5 expression": 0.987}
{"compound": "COc1ccc2cc3[n+](cc2c1OC)CCc1cc2c(cc1-3)OCO2", "note": "[Berberine]", "cell-surface Lgr5 expression": "1.64 (active)"}
{"compound": "COc1ccc2cc3[n+](cc2c1OC)CCc1cc2c(cc1-3)OCO2", "note": "[Berberine bisulfate]", "cell-surface Lgr5 expression": 1.47}
{"compound": "O.O.O.O.O.O.[Cl-].[Cl-].[Sr+2]", "note": "[Strontium chloride hexahydrate]", "cell-surface Lgr5 expression": 1.29}
